Screening data from PubChem.
DNA Pol III inh: DNA polymerase III holoenzyme inhibition. reconstituted DNA polymerase III holoenzyme replication, biochemical. Potency, µM (series often up to 57.1 µM), for inactives: at the highest dose activity change, negative = inhibition. actives 0.25% (n = 71,000). AID 603; also: potency is read from the fitted curve at half-maximal effect; % is scaled to controls: 0 for no effect and ±100 for the full control effect
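Reconstituted *E. coli* holoenzyme (0.35 nM Pol III, 1 nM beta, 154 nM SSB, 2 nM primase) was preincubated with compound for 15 min at RT. Synthesis on 1.4 nM ssM13Gori ran 35 min, then was stopped with PicoGreen/EDTA and read as dsDNA fluorescence.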
BRCT PPI red: BRCT-phosphoprotein interaction inhibition (red fluorophore); Potency, µM (highest dose often 76.9 µM), for inactives: top-dose activity change, negative = inhibition, hits mostly inhibitors; P38398; actives 0.03% (n = 75,000); BRCT-phosphopeptide binding, red fluorescence polarization; also: % is scaled to controls: 0 for no effect and ±100 for the full control effect
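Rhodamine-labelled pBACH1 10-mer (100 nM) bound to BRCT domain (100 nM) at pH 7.3; compounds incubated 12 min room temperature, polarization read. Free peptide defines full inhibition; unlabelled decapeptide titrated as control.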
HEK293 cAMP cs: parental HEK293 cAMP activation (counter-screen). parental HEK293 CNG cAMP sensor, membrane potential fluorescence. Potency, µM (series often up to 57.1 µM), for inactives: at the top dose activation, hits mostly activators. actives 2.5% (n = 73,000); also: potency is read from the fitted curve at half-maximal effect; % of control where 0% means no effect; nearly all actives have a fitted effect of over 55% in size
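Parental HEK 293 cells stably expressing a modified CNG channel (no TSHR) report cAMP rise as membrane depolarization. Membrane potential dye with 100 uM RO 20-1724 was loaded for 60 min at room temperature, then compound added for 30 min; fluorescence read at 590 nm.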
BRCT inh green: blocks human BRCA1 BRCT binding to phosphopeptide, green readout; P38398; BRCA1 BRCT-phosphopeptide binding, green fluorescence polarization; Potency, µM (top dose mostly 76.9 µM), without a hit: at the top dose activity change, negative = inhibition, most hits filed as inhibitors; actives 0.05% (n = 75,000); AID 875;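 also: potency is read from the fitted curve at half-maximal effect; plate controls were peptide without protein for full effect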
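Compounds were incubated for 12 min at room temperature with a complex of 100 nM fluorescein-tagged pBACH1 decapeptide and 250 nM His-tagged BRCT protein. Buffer was phosphate pH 7.3 with EDTA, DTT and Tween 20. Disruption of binding lowers the polarization signal.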
TSHR ag: TSH receptor (human) agonism. P16473. HEK293-CNG-TSHR cells (CNG channel as cAMP sensor), membrane potential dye, cAMP. Potency, µM (doses to about 57.1 µM), for inactives: top-dose activation, usual class: activators. actives 0.48% (n = 73,000). AID 926; active = well fitted activation curve with a large enough effect in the main read-out, with a control signal flat, not every such curve was filed as active; inconclusive = small, poorly fitted or top-dose-only effect, or a change in a side signal; inactive = no such curve, though single readings can be large or run the other way; % of control where 0% means no effect;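 also: the control signal comes from parental cells without the receptor; potency is read from the fitted curve at half-maximal effect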
Target sequence (P16473 whole entry, looked up): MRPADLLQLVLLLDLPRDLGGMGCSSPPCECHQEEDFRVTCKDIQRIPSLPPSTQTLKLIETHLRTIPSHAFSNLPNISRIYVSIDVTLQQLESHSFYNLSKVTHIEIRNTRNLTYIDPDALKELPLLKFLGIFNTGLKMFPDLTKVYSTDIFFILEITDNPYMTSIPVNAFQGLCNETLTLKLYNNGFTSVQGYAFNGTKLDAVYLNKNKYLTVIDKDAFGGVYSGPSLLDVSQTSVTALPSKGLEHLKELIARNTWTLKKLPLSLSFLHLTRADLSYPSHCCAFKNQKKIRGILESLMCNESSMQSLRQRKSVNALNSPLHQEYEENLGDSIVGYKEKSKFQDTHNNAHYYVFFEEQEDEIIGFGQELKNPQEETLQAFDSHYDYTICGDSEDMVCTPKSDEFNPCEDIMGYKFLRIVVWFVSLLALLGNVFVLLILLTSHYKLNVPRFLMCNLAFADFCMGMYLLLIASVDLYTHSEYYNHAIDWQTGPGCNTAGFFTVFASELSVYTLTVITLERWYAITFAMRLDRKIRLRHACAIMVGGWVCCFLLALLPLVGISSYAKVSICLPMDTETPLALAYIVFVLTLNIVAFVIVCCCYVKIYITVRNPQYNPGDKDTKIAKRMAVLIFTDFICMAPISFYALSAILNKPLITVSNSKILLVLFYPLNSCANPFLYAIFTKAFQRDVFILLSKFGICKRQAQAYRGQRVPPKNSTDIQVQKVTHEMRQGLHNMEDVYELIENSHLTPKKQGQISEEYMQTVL
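HEK 293 cells stably expressing TSHR and a cAMP-gated CNG channel; parental CNG-only cells as counterscreen. Cells preloaded 60 min with membrane potential dye plus 100 uM RO 20-1724, then compound 30 min; fluorescence read at 590 nm.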
YjeE inh: YjeE (TsaE) inhibition, E. coli; P0AF67; purified YjeE enzyme, qHTS inhibition assay; Potency, µM; actives 0.05% (n = 71,000)
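Purified YjeE (10 uM) with BODIPY Texas Red-labeled ADP probe (2 uM); compounds pin-transferred, 15 min at room temperature. Binding inhibition read as decreased fluorescence polarization; ADP titration as control.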
Active calls of the source: *; i = inactive; u = inconclusive; x = not tested or not shown; ! = not confirmed by another sample; [ ] = dose if it differs, or a comment. A selection: hits, their analogues and other compounds. The true share with any hit is near 3.2%. Unless noted, calls follow the shape of the dose curve; as a rule, active = well fitted curve in the direction sought with a large enough effect; inconclusive = small, poorly fitted or top-dose-only effect, or another doubt; inactive = no such curve, though single readings can be large; an effect the other way counts as inactive or inconclusive.

SMILES	DNA Pol III inh	BRCT PPI red	HEK293 cAMP cs	BRCT inh green	TSHR ag	YjeE inh
CC(C)c1nc(N2CCN(C(=O)c3ccco3)CC2)c2c3c(sc2n1)CCCC3	-4%	0%	19%	2%	10µM*	i
COc1ccccc1C1C=C(c2ccc(C)cc2)Nc2nnnn21 (configuration not stated)	-7%	0%	25µM*	1%	u	i
COc1cccc(-c2nc(NCc3cccnc3)c3ccccc3n2)c1	-5%	-2%	11%	1%	32µM*	i
O=C(Cn1nc(Cl)nc1Cl)Nc1ccccc1	-3%	-2%	5%	-1%	-2%	i
C#CCCCO/N=C1/[C@H]2O[C@@H]2[C@@H](O)[C@H]2[C@H]1CCn1c(=O)n(C)c(=O)n12	x	-1%[15.4 µM]	-5%[11.4 µM]	-1%[15.4 µM]	-5%[11.4 µM]	x
COc1ccccc1-c1nc(N(C)Cc2ccco2)c2ccccc2n1	-3%	0%	25µM*	-1%	u	i
CCOC(=O)N/N=C1/C[C@@H](O)[C@@H](O)[C@@H]2[C@@H]3C(=O)N(c4cccc(Oc5ccccc5)c4)C(=O)[C@H]3CC[C@H]12	x	-2%[15.4 µM]	-5%[11.4 µM]	1%[15.4 µM]	-7%[11.4 µM]	x
COc1ccc(C(=O)Nn2c(SCC(=O)NCc3ccco3)nc3ccccc3c2=O)cc1	10%	-3%	20µM*	0%	u	i
COc1ccc(S(=O)(=O)NCCC(=O)NC2CCCCCCC2)cc1	-6%	0%	0%	-3%	-1%	i
COc1ccc2oc(C(=O)OCC(=O)c3ccc4c(c3)OCCO4)c(C)c2c1	-1%	0%	20µM*	-1%	u	i
O=c1c2ccccc2nnn1CSc1nnc(COc2ccc(Cl)cc2)n1Cc1ccco1	-1%	-1%	27%	0%	x	i
CCCC(C(=O)NC1CCCCC1)N(CC1CCCO1)C(=O)CNS(=O)(=O)c1ccc(F)cc1 (configuration not stated)	-8%	2%	29%	-1%	1%	i
CC(=O)N[C@@H](CC(=O)O)C(=O)N[C@@H](CCC(=O)O)C(=O)O	20µM*!	1%	1%	-2%	-3%	i
CCc1cc(Br)ccc1N1C(=O)C2CC=CCC2C1=O (configuration not stated)	-6%[11.4 µM]	0%	7%[11.4 µM]	-1%	2.5µM*	i
Cc1cccc(-c2nc(C#N)c(N3CCCCCC3)o2)c1	3%	-1%	23%	-4%	25µM*	i
O=C(C1CC1)N1CCc2cc(Br)cc(S(=O)(=O)N3CCN(c4ccccn4)CC3)c21	2%	-2%	16µM*	0%	u	i
CC(C)CC(NC(=O)C1CCC(C)CC1)C(=O)Nc1ccccn1 (configuration not stated)	-2%	1%	10%	-1%	7%	i
Cc1cc(C)c2nc(C(F)(F)F)nc(N3CC(C)OC(C)C3)c2c1 (configuration not stated)	-1%	-2%	25µM*	1%	u	i
C=C[C@@]1(C)CC(=O)[C@@]2(O)[C@@]3(C)[C@@H](O)CCC(C)(C)[C@@H]3[C@H](OC(=O)CCN(C)C)[C@H](OC(C)=O)[C@@]2(C)O1	-1%	0%	0.13µM*	1%	u	i
Cc1ccc(C(=O)c2cn[nH]c2-c2cc(Cl)ccc2O)cc1	-4%	0%	-14%	1%	-18%	i
CCc1c(C)nc(SCC(=O)c2ccc(C)c(C)c2)[nH]c1=O	-4%	0%	25µM*	-3%	u	i
c1ccc(CCc2nn3c(Cn4cnc5ccccc54)nnc3s2)cc1	-2%	0%	u	0%	u	i
C=C[C@](C)(O)CCC=C(C)C	x	0%	x	-2%	x	x
CC(C)CNC(=O)CN(C1CCCCC1)S(=O)(=O)c1ccccc1	-4%	1%	29%	-1%	32µM*	i
CCOC(=O)C1CCN(C(=O)Nc2ccc3c(c2)nc(C)n3C)CC1	-7%	-1%	1%	-6%	5%	i
Cc1cc(C)n(-c2ccc(C(=O)OCc3nnc(-c4ccccc4)o3)cc2)n1	-3%	-1%	32µM*	0%	u	i
